Screening data: PubChem BioAssay, Broad Institute
Tgondii IFNg: blocks Toxoplasma gondii growth in the presence of IFN-gamma. actives 3.8% (n = 69,000). AID 1259416. activity change, negative = inhibition, % (no concentration beside the values). Toxoplasma gondii growth in IFN-gamma-treated host cells; stronger effect = lower value; in the data active = activity change below about -70%, passing the limit was not always enough;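 also: host cells are HeLa cells infected with Toxoplasma gondii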
Large screens that a line does not name were inactive; ! = a repeat was not active. This is one part of a sample in which hits are shown more often than they occur.

Cc1ccc(C2=NC3(CCN(Cc4ccccc4Cl)CC3)NC2=O)cc1C	none
COc1ccccc1OCC(=O)N1CCC[C@]2(C[C@@H](OC)CO2)C1	none
CCN(CC)CCOC(=O)C1(C2CCCCC2)CCCCC1	none
O=C(NC1CCc2cccnc21)c1cn[nH]n1 (stereo not given)	none
C[C@@H]1CN([C@@H](C)CO)C(=O)c2ccccc2-c2ccccc2CO[C@H]1CN(C)S(=O)(=O)c1cccc(C#N)c1	none
CCn1c(CC2CCN(CCn3c(=O)oc4ccccc43)CC2)n[nH]c1=O	none
CCOC(=O)c1c(C)c2c(=O)[nH]cnc2n1-c1ccccc1	none
CC(=O)NCc1csc(C2CCCN(S(=O)(=O)c3ccc(F)c(F)c3)C2)n1 (stereo not given)	none
COc1ccc(CN2CCC3(CC2)CC(c2cccnc2)CO3)cc1 (stereo not given)	none
O=C(C[C@H]1CC[C@H]2[C@@H](COC[C@H](O)CN2C(=O)c2cccnc2)O1)NCC1CC1	none
CC(CNc1nc(-c2nnc(-c3ccccc3)o2)nc2ccccc12)c1ccccc1 (stereo not given)	Tgondii IFNg -115
Cc1cc(N2CCc3nc[nH]c3C2)nc(-c2ccccc2)n1	none
Cc1nc2nnc3ccc(C(=O)N(C)C)cc3c2n1CC1CCCO1 (stereo not given)	none
Cc1ccccc1C(=O)N1CCC2(CCC(COCC3CC3)N2C)CC1 (stereo not given)	none
Nc1ncnc2c1ncn2C1CCCO1 (stereo not given)	none
CC(C)[C@H]1c2ccc(F)cc2CC[C@@]1(CCN(C)CCCc1nc2ccccc2[nH]1)OC(=O)C1CC1	Tgondii IFNg -86
Cc1ccccc1-c1ccc(C2[C@@H]3CN(C(=O)c4ccc(F)cc4)C[C@H]2N3)cc1 (stereo not given in full)	none
O=C(NCCc1csc(C2CCN(C(=O)C3CCC3)CC2)n1)C1CCC1	none
COc1ccc(-c2nc(N3CCCc4ccccc43)c3ccccc3n2)cc1	none
CNS(=O)(=O)c1ccc(CN2CC[C@@H](c3ccc(F)cc3)[C@H](O)C2)cc1	none
Cc1cccc(OCCCN(C)C(=O)CN)c1C	none
COc1ccc(CNC(=O)CN2C(=O)CCc3cc(S(=O)(=O)N4CCC(C)CC4)ccc32)cc1	none
O=C(NCc1n[nH]c2c1CCCC2)C1CCN(S(=O)(=O)c2ccc(F)cc2)C1 (stereo not given)	none
Cc1cc2nc(CCNC(=O)c3cnc(-c4ccc(Cl)cc4)nc3)[nH]c2cc1C	Tgondii IFNg -95
Cc1noc(C)c1CN(C)C(=O)c1cccc(NCc2cccnc2)c1C	none
Cc1cc(C(=O)Nc2ccc3c(c2)C(=O)N(C)[C@@H]2CC[C@@H](CC(=O)O)O[C@H]2CO3)no1	none
Nc1nc(N)c([NH2+][O-])c(OCC2CCCCC2)n1	none
COc1ccc(-n2c(Cc3ccccc3)nnc2SCC(=O)c2ccccc2)cc1	none
C[C@H](CO)N1C[C@H](C)[C@@H](CN(C)C(=O)C2CCCCC2)OCCCC[C@H](C)Oc2ccc(NS(=O)(=O)c3ccccc3)cc2C1=O	Tgondii IFNg -78
COCCN1CCN(S(=O)(=O)c2ccccc2)Cc2cccnc21	none
CCCc1cnc(N2CCN(CC(=O)Nc3ccc4c(c3)OCCO4)CC2)nc1	none
Cc1cnc(C)c(N2CCN(Cc3c(CO)cnc(C)c3O)CC2)n1	none
COc1ccc(/C=C/c2nn3c(-c4ccc(OC)c(OC)c4)nnc3s2)cc1	Tgondii IFNg -101
COc1ccc(-c2nc3c(s2)CN(C(=O)Nc2cc(C)ccc2C)CC3)cc1	none
Cc1onc(-c2c(Cl)cccc2Cl)c1-c1nnc(NC(=O)c2ccco2)s1	none
Cc1cc(C(=O)NCC2COc3ccccc3O2)nn1C (stereo not given)	none
Cc1ccc(C)c(OCC(=O)NCc2noc(Cc3cccs3)n2)c1C	none
OCc1ccc(-c2cc(C3CCN(C/C=C/c4ccccc4)C3)ccn2)cc1 (stereo not given)	none
CC(C)c1ccc(NC(=O)CN2C(=O)CCc3cc(S(=O)(=O)N4CCCCC4)ccc32)cc1	Tgondii IFNg -113.3
COCc1nnc(NC(=O)CN2CCCC(Cc3nc4ccccc4[nH]3)C2)s1 (stereo not given)	none
CN(C)C(=O)c1ccc2ncnc(N3CCCC3)c2c1	none
CNC(=O)c1nn(C)c2c1C(C)(C)Cc1cnc(Nc3ccc(N4CCN(C)CC4)cc3)nc1-2	none
CC(=O)N1CC[C@@]2(C[C@@H](NS(=O)(=O)C3CC3)CCO2)C1	none
CSc1ncnc2c1nnn2Cc1ccccc1Cl	none
COc1ccccc1NC(=O)C(=O)NCCc1sc(-c2ccccc2)nc1C	none
Cc1ccc(S(=O)(=O)Nc2ccc3c(c2)CCC(=O)N3CC(C)C)cc1	none
Cc1cc(-c2cnc(N3CCOCC3)nc2C2CCN(CC3CCC=CO3)CC2)on1 (stereo not given)	none
Cn1ccc(-c2cc(C(=O)Nc3ccc(F)cc3)c3ccccn23)n1	none
Cc1cccc(-c2cnc(C)nc2C2CCCN(C(=O)/C=C/c3cc(F)ccc3F)C2)c1 (stereo not given)	Tgondii IFNg -73
CC(=O)NCCc1csc(-c2cccc(F)c2)n1	none
O=C(NCc1cccnc1)c1c(O)c2ccccc2n(-c2ccccc2)c1=O	none
CN(Cc1ccc(S(C)(=O)=O)cc1)C1Cc2ccccc2C1	none
NC(=O)c1csc(N2CC[C@@H](c3ccc4ccccc4c3)[C@H](O)C2)n1	none
CCOC(=O)c1sc(-c2cccs2)nc1C	none
COc1cc2c(N3CCN(C(=O)Nc4ccc(OC(C)C)cc4)CC3)ncnc2cc1OCCCN1CCCCC1	none
Cc1onc(-c2c(F)cccc2Cl)c1C(=O)ON=C1C2CC3CC(C2)CC1C3	Tgondii IFNg -85.5
Cc1oc(-c2ccc(NC(=O)c3cccc(C#N)c3)cc2)nc1Cn1cccn1	none
Cc1oc(-c2ccc(NC(=O)c3ccc(F)cc3F)cc2)nc1Cn1cccn1	none
O=C(CN1CCOCC1)NCc1cnn2ccccc12	none
Cc1nn(Cc2nc(-c3ccc(NC(=O)c4cc(F)ccc4F)cc3)oc2C)c(C)c1C	none
CN(CC1CCCCO1)S(=O)(=O)NCc1ccccc1 (stereo not given)	none
CCOC(=O)c1nn(Cc2ccccc2)c2c1CN(C(=O)CCc1scnc1C)CC2	none
Cc1n[nH]c(=O)c(C)c1-c1ccc(Cl)c(C(=O)O)c1	none
CC(=O)c1[nH]c(C)c(C(=O)N2CCOC(c3ccc(F)cc3)C2)c1C (stereo not given)	none
CC(C)N1CCOCC2(CCCN(C(=O)Cc3cccs3)C2)C1 (stereo not given)	none
N#Cc1cccc(-c2ccc(C3[C@@H]4CN(C(=O)Nc5ccc(C(F)(F)F)cc5)C[C@H]3N4)cc2)c1 (stereo not given in full)	Tgondii IFNg -73!
CCCNC(=O)N[C@H]1C=C[C@@H](CC(=O)N2CCN(C)CC2)O[C@@H]1CO	none
C=C(NC(=O)C(=C)NC(=O)c1csc(C2=N[C@H]3c4csc(n4)[C@H]4NC(=O)c5csc(n5)[C@H]([C@@](C)(O)[C@@H](C)O)NC(=O)[C@H]5CSC(=N5)/C(=C/C)NC(=O)[C@H]([C@@H](C)O)NC(=O)c5csc(n5)[C@]3(CC2)NC(=O)[C@H](C)NC(=O)C(=C)NC(=O)[C@H](C)NC(=O)[C@H](C(C)CC)N[C@@H]2C=Cc3c([C@H](C)O)cc(nc3[C@H]2O)C(=O)O[C@@H]4C)n1)C(N)=O (stereo not given in full)	none
CC(=O)Nc1cccc(C(=O)N(Cc2ccsc2)CC(C)C)c1	Tgondii IFNg -79
N#Cc1ccc(NC(=O)CSc2nc3c(c(C(F)(F)F)n2)CCc2ccccc2-3)cc1	none
CCOC(=O)Cn1c(C)cc(=O)c2ccccc21	none
Cc1cc(-c2ccnc3c2ccn3C)c(=O)[nH]c1C	none
CC(=O)NC1=NN(C(C)=O)C(C)(c2ccccc2)S1 (stereo not given)	Tgondii IFNg -77!
